Only a selection was taken, and hits are over-represented in it overall.
Eya2 phos inh: Eya2 (human) phosphatase inhibition | recombinant Eya2, OMFP fluorescence dephosphorylation (OMFP is methylfluorescein phosphate) | O00167 | AID 488837 | 330,000 tested, 0.006% active | Potency, µM (highest dose often 76.9 µM), for inactives: at the highest dose activity, negative = inhibition, usual class: inhibitors; further: potency means the concentration at half of the fitted maximal effect
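Eya2 protein (added as 0.2 uM solution) was preincubated with compound for 10 min at ambient temperature in 50 mM HEPES pH 7.5, 50 mM NaCl, 5 uM MgCl2, 0.05% BSA, 1 mM DTT. OMFP (added at 50 uM) then reacted 10 min; fluorescence read at 485/525 nm.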
Anesthetic bind: candidate novel general anesthetic via apoferritin binding; P02791; apoferritin/1-aminoanthracene competitive binding, fluorescence; Potency, µM (highest dose often 77.5 µM), without a hit: at the highest dose activity change, negative = displacement, most hits filed as inhibitors; 350,000 tested, 0.074% active; AID 485281; further: potency means the concentration at half of the fitted maximal effect; nearly all actives have a fitted effect of over 20% in size
Target sequence (P02791 2-175 limits assumed): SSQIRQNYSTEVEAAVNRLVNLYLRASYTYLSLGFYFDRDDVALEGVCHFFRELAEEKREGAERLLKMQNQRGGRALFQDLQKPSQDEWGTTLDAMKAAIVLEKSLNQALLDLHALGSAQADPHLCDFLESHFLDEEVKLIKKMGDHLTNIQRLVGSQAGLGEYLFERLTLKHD
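Horse-spleen apoferritin (10 uM) was mixed with 50% saturated 1-aminoanthracene in PBS, exposed to compounds for 10 min at room temperature, and read for fluorescence (ex 380 nm, em 535 nm). Competitive displacement was fitted with a four-parameter Hill equation.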
Six1-Eya2 blk: blocks human Six1 binding to Eya2; AlphaScreen GST-Six1/His-Eya2 binding, biochemical; hits give low values; activity change, % (concentration not given with the values); 360,000 tested, 0.56% active; in the data active means activity change below about -65%; inconclusive means mostly about -30% to -63%
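Six1/Eya2 binding was read as AlphaScreen signal after compounds were pinned into GST-Six1 plus His-tagged Eya2 (5X stock 250/500 nM) in pH 8.0 Tris/NaCl/TCEP buffer, beads added, then incubated 1 h, 37 C, dark.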
GALK inhibitor: inhibitors of human galactokinase; Purified GALK, Kinase-Glo residual ATP luminescence; Potency, µM (series often up to 57.5 µM), inactives show at the top dose activity change, negative = inhibition, actives largely listed as inhibitors; 270,000 tested, 0.007% active; further: potency means the concentration at half of the fitted maximal effect
Target sequence (P51570 whole entry, looked up): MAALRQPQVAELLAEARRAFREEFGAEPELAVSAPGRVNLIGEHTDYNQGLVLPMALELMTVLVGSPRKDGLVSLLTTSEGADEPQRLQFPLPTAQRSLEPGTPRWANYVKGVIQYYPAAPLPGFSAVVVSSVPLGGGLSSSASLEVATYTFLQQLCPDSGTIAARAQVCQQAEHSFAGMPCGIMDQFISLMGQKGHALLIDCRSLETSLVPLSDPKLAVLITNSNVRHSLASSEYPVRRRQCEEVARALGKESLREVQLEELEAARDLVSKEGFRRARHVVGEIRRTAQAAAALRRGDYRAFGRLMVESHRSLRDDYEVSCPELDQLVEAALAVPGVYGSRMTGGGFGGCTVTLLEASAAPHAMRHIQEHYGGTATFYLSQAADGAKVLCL
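Luminescence from leftover ATP (Ultra-Glo luciferase/luciferin) served as read-out after a 1 h room-temperature reaction of 5 nM GALK with 35 uM ATP and 100 uM galactose.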
JMJD2E inh: JMJD2E (human) inhibition; JMJD2E catalytic domain, FDH-coupled NADH fluorescence (FDH is formaldehyde dehydrogenase); Potency, µM (doses to about 57.1 µM), inactives show at the highest dose activity change, negative = inhibition, hits mostly inhibitors; 230,000 tested, 1.6% active; AID 2147; active means well fitted inhibition curve with a large enough effect, not every such curve was filed as active; inconclusive means small, poorly fitted or top-dose-only effect, or another doubt; inactive means no such curve, though single readings can be large or run the other way;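 further: potency means the concentration at half of the fitted maximal effect; 0% = wells with enzyme and -100% = buffer wells without enzyme; nearly all actives have a fitted effect of over 50% in size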
CtBP-E1A inh: inhibitors of CtBP/E1A interaction | AlphaScreen GST-E1A/His-CtBP binding, 1536-well; hits give low values | activity change, % (no concentration beside the values) | 340,000 tested, 0.49% active | AID 651724; in the data active means activity change below about -65%; inconclusive means mostly about -30% to -63%
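Steps: dispense buffer (Tris pH 8.0, NaCl 300 mM, TCEP 1 mM, BSA, Tween 20); add 5X protein mix (GST-E1A, His-CtBP, 125 nM each); pin 23 nL compound; 2 h at 37 °C, dark; add 5X beads (50 ug/mL); 1 h; read.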
An asterisk follows results filed as active; ? = inconclusive; / = no result given; [ ] = another dose, or the depositor's remark. Unless noted, the call rests on the fitted dose curve; in most records, active means well fitted curve in the direction sought with a large enough effect; inconclusive means small, poorly fitted or top-dose-only effect, or another doubt; inactive means no such curve, though single readings can be large; an effect the other way counts as inactive or inconclusive. Unless noted, on the % scale 0 is the no-effect control and ±100 the full control effect.

SMILES	Eya2 phos inh	Anesthetic bind	Six1-Eya2 blk	GALK inhibitor	JMJD2E inh	CtBP-E1A inh
COc1cc([N+](=O)[O-])cc(/C=N/NC(=O)c2ccc(NC(=O)c3ccc(C)cc3)cc2)c1O	7%	-9%	-8	-2%	6%	?
COc1cc2[nH]c(=S)nc(NCCC(C)C)c2cc1OC	2%	-13%	-87*	14%	?	-89*
Oc1ccc(CN2CCC(Cc3ccccc3)CC2)c2cccnc12	1%	-10%	-73*	-1%	?	?
Cc1ccccc1C(=O)N/N=C/c1ccc([N+](=O)[O-])s1	13%	-20%	8	-2%	-5%	44
O=[N+]([O-])c1cc(CN2CCCC2)c2cccnc2c1O	2%	-3%	-79*	1%	20µM*	-1
COc1cccc(/C=N/NC(=O)CC2C(=O)NN=C2C)c1OC (stereo not given)	-6%	0%	-8	-1%	?	-2
O=C1N[C@@H](Cc2ccccc2)C(=O)N2CCCC12 (stereo not given in full)	2%	6%[163 µM]	8	/	/	2
O=C(c1cc(O)c(O)c([N+](=O)[O-])c1)c1ccccc1F	28%	/	-8	/	11µM*	-27
COc1cc(/C=C/C(=O)OCC(=O)N2CCN(S(=O)(=O)c3ccc(C)cc3C)CC2)ccc1OC(F)F	/	/	-22	/	/	-86*
COc1cccc(/C=N/NC(=O)c2cc3c(OC)cccc3[nH]2)c1O	-3%	4%	-29	-3%	25µM*	-24
CSc1ncc(Cl)c(C(=O)Nc2c(C(=O)c3ccc(C)c(F)c3)oc3ccccc23)n1	/	6%	/	/	/	/
Cc1nc(C)c(-c2csc(Nc3ccc(N)cc3)n2)s1	8%	-15%	-1	-6%	/	/
Oc1ccc2ccccc2c1/C=N/Nc1ccccc1	-3%	-14%	-2	-1%	7.9µM*	11
Cc1cc2nc3c(=O)[nH]c(=O)[nH]c3nc2c([N+](=O)[O-])c1N	42%	?	-84*	4%	?	-82*
CCCCCCCCCC(=O)OCC(CO)OC(=O)CCCCCCCCC (stereo not given)	/	-12%	/	/	4%	/
C/C(=N\NC(=O)C1CCCN(S(=O)(=O)c2ccccc2)C1)c1ccncc1 (stereo not given)	12%	-3%	-6	-2%	7%	-1
COc1cccc(NC(=O)Cn2c(CCC(=O)O)ccc2-c2ccc(Cl)cc2)c1	9%	-8%	3	2%	28µM*	4
COC1=C(Nc2ccc(C)cc2)C(=O)c2ccccc2C1=O	-1%	1%	-86*	3%	14µM*	-90*
O=CN/N=C/c1c(O)ccc2ccccc12	-1%	-14%	-91*	-1%	11µM*	/
CCCCCC#CC[C@@H](O)/C=C/C=C/C=C\[C@@H](O)CCCC(=O)O	/	/	/	/	-3%	/
O=C1C(Br)=C(c2ccccc2)C(c2ccccc2)=C1c1ccccc1	/	/	5	/	/	9
COc1ccc(Nc2nc(N3CCCC3)c3ccccc3n2)cc1	-5%	-4%	-28	-1%	-10%	?
CCc1ccc(Nc2ccc3nonc3c2[N+](=O)[O-])cc1	/	/	-7	/	/	-28
Brc1cccc(-c2nc3ccc(Br)cn3c2Cc2ccccc2)c1	/	/	-2	/	/	7
O=C(N/N=C/c1c(O)ccc2ccccc12)c1ccc(CO)nc1	18%	-8%	-87*	0%	/	-92*
SMILES	Eya2 phos inh	Anesthetic bind	Six1-Eya2 blk	GALK inhibitor	JMJD2E inh	CtBP-E1A inh
COc1cccc(CNc2ccc(S(=O)(=O)Nc3nccs3)cc2)c1O	38%	-19%	-22	0%	-2%	-25
CC(C)(N)C(=O)N[C@@H](Cc1cnc[nH]1)C(=O)N[C@H](Cc1ccc2ccccc2c1)C(=O)N[C@H](Cc1ccccc1)C(=O)N[C@@H](CCCCN)C(N)=O	/	10%	/	/	/	/
Cc1cccc(N2CCN(C(=O)CN3C(=O)COc4ccc(S(=O)(=O)N5CCCC5)cc43)CC2C)c1 (stereo not given)	/	-8%	/	/	/	/
CNc1c(C(=O)O)ccc2c1C(=O)c1ccccc1C2=O	-11%	-3%	-15	/	?	0
COc1ccc(/C=N/Nc2cc(C)nc(-n3nc(C)cc3C)n2)c(OC)c1	-5%	6%	-76*	/	?	-73*
COc1ccc(/C=N/NC(=O)c2[nH]c3ccc(Br)cc3c2-c2ccccc2)c(C(=O)O)c1OC	1%	4%	?	0%	?	?
Cc1nc(N2CCOCC2)c2nc(-c3ccccc3)n(CCCN3CCCCC3C)c2n1 (stereo not given)	/	-7%	/	/	?	/
COc1cc(C2Nc3cccc4cccc(c34)N2)ccc1O	-8%	-20%	-29	6%	/	-4
CCCCC[C@H](O)/C=C/C=C/C=C/[C@H](O)C/C=C\CCCC(=O)O	/	/	/	/	-1%	/
COc1cc(N=c2ssnc2Cl)cc(OC)c1OC	-2%	?	4	0%	18µM*	-1
C=CC1=C(C(=O)O)N2C(=O)[C@@H](NC(=O)/C(=N\O)c3csc(N)n3)[C@H]2SC1 (stereo in doubt)	/	/	-90*	/	/	-85*
O=C(O)Cc1csc(Nc2cccc(Cl)c2)n1	0%	10µM*	-2	0%	-6%	0
O=C(NN=Cc1c(O)ccc2ccccc12)c1ccc2c(c1)OCO2	-17%	/	-8	/	/	-21
Cc1c(CCC(=O)NCCCCCC(=O)O)c(=O)oc2cc3occ(-c4ccccc4)c3cc12	-1%	-5%	-68*	4%	/	/
COc1ccc(-n2c(C)cc(/C=N/Nc3nc(N4CCOCC4)nc(N4CCOCC4)n3)c2C)cc1	-4%	7%	-12	3%	?	-11
CCCOCc1ccc(O)c2ncccc12	-1%	-4%	-70*	4%	14µM*	-94*
Nc1nc(O)c(N=Nc2ccc(S(N)(=O)=O)cc2)c(=O)[nH]1	1%	1%	-8	/	/	-6
CC1(C)CC(=O)C(C(C2=C(O)CC(C)(C)CC2=O)c2ccc(Br)s2)C(=O)C1 (stereo not given)	-1%	?	0	1%	20µM*	-11
Cc1cccc(NC(=O)CN2C(=O)N/C(=C/c3cc(C)n(C)c3C)C2=O)c1	-25%	-19%	0	9%	32µM*	-2
CCN(CC)c1ccc(C(NC(=O)C(C)C)c2ccc3cccnc3c2O)cc1 (stereo not given)	/	/	-72*	/	/	?
Cc1ccc(N2CC(NC(=O)CCc3ccccc3)CC2=O)cc1C (stereo not given)	/	-6%	/	/	/	/
COc1cc([N+](=O)[O-])cc(/C=N/NC(=O)Cn2cncn2)c1O	-4%	-13%	-90*	6%	14µM*	/
CCN1/C(=C/C=C/C=C/C=C/c2sc3ccccc3[n+]2CC)Sc2ccccc21	14%	-13%	-1	12%	/	-2
COC(=O)c1ccc(C(NC(=O)OCc2ccccc2)/C(=C/[C@@H](C)C(=O)NCC2CC2)c2cccnc2)cc1 (stereo not given in full)	/	-1%	/	/	1%	/
C/C(=N\NC(=O)C1CCCN(S(=O)(=O)c2ccccc2)C1)c1ccccn1 (stereo not given)	8%	-5%	-86*	-1%	?	-90*

Source: PubChem BioAssay (National Center for Advancing Translational Sciences (NCATS))
